Holding throughout (experiment): DAPPL (digital affinity profiling via proximity ligation, sequencing); 10 mM Tris-HCl pH 7.5, 50 mM NaCl, 1 mM DTT, 4% glycerol, room temperature, 30 min; GST-TFs on glutathione beads, 16-mer random dsDNA library, 0.1% formaldehyde crosslink after washing; high values mean tight binding
Holding throughout (conditions): protein: recombinant; tags: N-terminal GST; dsDNA, one strand shown

One assay addresses T1, FLI1 (Homo sapiens, UniProt Q01543 1-452).
T1 sequence: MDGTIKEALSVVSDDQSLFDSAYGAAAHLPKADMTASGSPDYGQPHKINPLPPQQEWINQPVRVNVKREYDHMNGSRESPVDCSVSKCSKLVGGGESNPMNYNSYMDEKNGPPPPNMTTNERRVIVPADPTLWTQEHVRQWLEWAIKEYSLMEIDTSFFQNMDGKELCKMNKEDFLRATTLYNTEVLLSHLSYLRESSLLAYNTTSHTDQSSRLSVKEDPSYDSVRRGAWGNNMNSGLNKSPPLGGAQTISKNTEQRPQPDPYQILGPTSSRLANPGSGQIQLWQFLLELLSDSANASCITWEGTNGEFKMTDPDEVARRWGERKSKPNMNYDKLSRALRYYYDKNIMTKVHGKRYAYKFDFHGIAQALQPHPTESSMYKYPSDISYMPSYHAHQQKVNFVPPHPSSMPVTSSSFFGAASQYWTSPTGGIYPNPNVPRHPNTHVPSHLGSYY
An outline of the steps: (§1)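 GST fusions of human transcription factors were expressed in yeast and captured with glutathione beads. Once given DNA barcodes and pooled alongside a tag-only sample, they were incubated for 30 min at room temperature with 200 nmole of a random double-stranded 16-mer DNA library in Tris/NaCl/DTT/glycerol buffer, then washed, crosslinked (0.1% formaldehyde), proximity-ligated, PCR-amplified and sequenced on an Illumina NextSeq500. The binding signal of each hexamer is its read frequency for a factor divided by its frequency for the tag-only sample.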

In the next assay the target is T2, ELK1 (Homo sapiens, UniProt P19419 1-428).
T2 sequence: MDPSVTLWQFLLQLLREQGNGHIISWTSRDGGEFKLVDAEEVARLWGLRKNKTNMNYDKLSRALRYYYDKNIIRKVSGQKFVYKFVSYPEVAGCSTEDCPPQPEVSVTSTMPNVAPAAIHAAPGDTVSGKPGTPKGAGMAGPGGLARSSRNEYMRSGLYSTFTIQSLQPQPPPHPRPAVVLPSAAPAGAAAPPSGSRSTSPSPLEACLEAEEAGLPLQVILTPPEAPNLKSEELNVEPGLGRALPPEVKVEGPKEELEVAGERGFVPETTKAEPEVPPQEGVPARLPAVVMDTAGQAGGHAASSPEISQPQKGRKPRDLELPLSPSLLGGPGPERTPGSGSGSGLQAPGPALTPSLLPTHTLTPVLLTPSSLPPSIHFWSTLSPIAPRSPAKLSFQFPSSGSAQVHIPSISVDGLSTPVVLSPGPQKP
An outline of the steps: as §1

The next assay has as its target T3, GABPA (Homo sapiens, UniProt Q06546 1-454).
T3 sequence: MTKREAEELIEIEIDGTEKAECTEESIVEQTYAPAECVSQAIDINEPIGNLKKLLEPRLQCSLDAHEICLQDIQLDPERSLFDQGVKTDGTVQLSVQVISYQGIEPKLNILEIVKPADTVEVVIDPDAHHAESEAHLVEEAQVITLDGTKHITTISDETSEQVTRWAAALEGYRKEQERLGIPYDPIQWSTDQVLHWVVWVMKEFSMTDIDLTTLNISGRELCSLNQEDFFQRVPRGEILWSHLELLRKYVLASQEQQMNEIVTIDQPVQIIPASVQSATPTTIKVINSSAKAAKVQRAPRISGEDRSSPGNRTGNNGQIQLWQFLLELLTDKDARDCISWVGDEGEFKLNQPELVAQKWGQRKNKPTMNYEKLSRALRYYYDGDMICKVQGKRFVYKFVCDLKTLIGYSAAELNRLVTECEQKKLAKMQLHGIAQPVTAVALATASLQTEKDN
The method, boiled down:
as §1

Another assay deals with T4, ERG (Homo sapiens, UniProt P11308 1-479).
T4 sequence: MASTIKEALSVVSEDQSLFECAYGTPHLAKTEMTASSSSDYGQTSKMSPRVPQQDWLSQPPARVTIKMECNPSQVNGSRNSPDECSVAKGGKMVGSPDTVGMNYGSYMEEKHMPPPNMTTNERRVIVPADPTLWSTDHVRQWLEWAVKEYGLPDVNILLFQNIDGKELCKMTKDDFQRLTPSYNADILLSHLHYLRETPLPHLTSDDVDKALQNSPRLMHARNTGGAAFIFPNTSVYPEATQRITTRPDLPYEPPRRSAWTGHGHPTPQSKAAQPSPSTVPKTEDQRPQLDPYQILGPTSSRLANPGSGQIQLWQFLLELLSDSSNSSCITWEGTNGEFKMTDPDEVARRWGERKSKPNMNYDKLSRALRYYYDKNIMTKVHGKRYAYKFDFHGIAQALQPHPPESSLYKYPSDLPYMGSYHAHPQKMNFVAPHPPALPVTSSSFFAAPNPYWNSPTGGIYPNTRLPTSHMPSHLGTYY
An outline of the steps:
as §1

In a further assay the target is ELF1 (Homo sapiens, UniProt P32519 1-619). An outline of the steps: as §1
The next assay deals with T5, EHF (Homo sapiens, UniProt Q9NZC4 1-300).
T5 sequence: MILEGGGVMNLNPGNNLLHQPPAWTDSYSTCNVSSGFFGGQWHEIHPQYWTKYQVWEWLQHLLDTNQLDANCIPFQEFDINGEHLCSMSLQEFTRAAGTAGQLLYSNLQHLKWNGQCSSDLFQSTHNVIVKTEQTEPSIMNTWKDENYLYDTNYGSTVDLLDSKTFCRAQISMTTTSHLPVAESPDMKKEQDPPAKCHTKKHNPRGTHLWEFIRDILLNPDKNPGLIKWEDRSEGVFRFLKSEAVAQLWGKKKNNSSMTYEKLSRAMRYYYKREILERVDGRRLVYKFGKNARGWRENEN
The method, boiled down: as §1

The next assay has as its target SPI1 (Homo sapiens, UniProt P17947 1-270). The method, boiled down:
as §1

A further assay deals with SPIB (Homo sapiens, UniProt Q01892 1-262). An outline of the steps:
as §1

In another assay the target is T6, ELK3 (Homo sapiens, UniProt P41970 1-407).
T6 sequence: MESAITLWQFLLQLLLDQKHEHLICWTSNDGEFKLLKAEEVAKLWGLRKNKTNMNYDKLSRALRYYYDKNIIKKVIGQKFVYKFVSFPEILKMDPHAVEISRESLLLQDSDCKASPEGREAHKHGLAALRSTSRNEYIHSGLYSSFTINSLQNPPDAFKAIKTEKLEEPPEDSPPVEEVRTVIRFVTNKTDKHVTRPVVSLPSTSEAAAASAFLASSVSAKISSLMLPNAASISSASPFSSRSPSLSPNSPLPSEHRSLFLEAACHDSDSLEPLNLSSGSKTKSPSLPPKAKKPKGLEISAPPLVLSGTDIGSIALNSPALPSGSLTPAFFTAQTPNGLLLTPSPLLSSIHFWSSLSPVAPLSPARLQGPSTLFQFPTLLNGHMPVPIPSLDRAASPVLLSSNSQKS
The method, boiled down:
as §1

For another assay, the target named is T7, FEV (Homo sapiens, UniProt Q99581 1-238).
T7 sequence: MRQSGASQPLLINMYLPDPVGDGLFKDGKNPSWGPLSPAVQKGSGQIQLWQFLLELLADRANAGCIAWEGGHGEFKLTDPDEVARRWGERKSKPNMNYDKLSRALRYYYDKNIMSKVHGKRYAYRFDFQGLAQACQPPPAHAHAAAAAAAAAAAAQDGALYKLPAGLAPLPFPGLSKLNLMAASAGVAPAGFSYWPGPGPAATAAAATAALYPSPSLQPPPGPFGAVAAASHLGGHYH
An outline of the steps:
as §1

The next assay concerns the target ETV5 (Homo sapiens, UniProt P41161 1-510). The method, boiled down:
as §1

Another assay has as its target T8, SPIC (Homo sapiens, UniProt Q8N5J4 1-248).
T8 sequence: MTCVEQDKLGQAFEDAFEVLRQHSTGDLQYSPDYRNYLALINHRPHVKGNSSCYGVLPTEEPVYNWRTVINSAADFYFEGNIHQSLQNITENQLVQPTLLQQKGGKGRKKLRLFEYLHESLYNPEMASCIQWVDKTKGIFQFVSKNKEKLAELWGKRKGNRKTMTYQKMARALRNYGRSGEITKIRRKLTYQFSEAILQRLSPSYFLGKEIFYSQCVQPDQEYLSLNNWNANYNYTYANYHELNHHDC
The method, boiled down: as §1

A further assay concerns the target ELF4 (Homo sapiens, UniProt Q99607 1-663). An outline of the steps:
as §1

For the next assay, the target named is T9, ELK4 (Homo sapiens, UniProt P28324-2 1-405).
T9 sequence: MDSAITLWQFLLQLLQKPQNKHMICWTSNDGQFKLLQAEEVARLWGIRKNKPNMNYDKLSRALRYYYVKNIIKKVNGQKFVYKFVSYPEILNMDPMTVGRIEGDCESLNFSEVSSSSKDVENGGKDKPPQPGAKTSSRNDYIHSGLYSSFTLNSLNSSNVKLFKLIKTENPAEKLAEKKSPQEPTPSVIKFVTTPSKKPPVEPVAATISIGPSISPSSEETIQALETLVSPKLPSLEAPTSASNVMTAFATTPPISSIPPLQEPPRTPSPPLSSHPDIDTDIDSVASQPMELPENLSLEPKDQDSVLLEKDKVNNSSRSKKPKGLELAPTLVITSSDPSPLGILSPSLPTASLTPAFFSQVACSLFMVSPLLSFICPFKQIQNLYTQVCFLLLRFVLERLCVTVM
The method, boiled down: as §1

The target in a further assay is T10, ETV2 (Homo sapiens, UniProt O00321 1-342).
T10 sequence: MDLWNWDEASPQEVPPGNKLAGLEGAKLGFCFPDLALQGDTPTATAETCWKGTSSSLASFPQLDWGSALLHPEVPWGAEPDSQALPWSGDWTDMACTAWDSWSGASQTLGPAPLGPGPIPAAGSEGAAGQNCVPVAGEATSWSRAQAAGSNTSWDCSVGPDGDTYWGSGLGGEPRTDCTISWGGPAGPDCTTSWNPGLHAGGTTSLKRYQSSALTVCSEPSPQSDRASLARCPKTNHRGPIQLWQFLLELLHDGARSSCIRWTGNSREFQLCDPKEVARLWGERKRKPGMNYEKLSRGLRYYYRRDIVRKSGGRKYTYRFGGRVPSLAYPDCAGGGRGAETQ
The method, boiled down: as §1

Another assay addresses T11, ELF3 (Homo sapiens, UniProt P78545 1-371).
T11 sequence: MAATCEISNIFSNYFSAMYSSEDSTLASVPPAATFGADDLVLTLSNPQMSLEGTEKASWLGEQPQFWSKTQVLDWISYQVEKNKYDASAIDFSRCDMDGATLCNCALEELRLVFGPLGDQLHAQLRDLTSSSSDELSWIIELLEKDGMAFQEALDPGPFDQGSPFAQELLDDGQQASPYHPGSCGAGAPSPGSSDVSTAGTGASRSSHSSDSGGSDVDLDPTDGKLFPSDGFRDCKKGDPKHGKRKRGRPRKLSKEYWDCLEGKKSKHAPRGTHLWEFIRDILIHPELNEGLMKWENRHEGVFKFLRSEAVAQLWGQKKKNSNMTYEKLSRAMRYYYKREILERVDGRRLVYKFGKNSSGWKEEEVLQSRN
The method, boiled down:
as §1

The next assay addresses ETV1 (Homo sapiens, UniProt P50549 1-477). The method, boiled down:
as §1

This note sets out measurements from PMC7862700, “An all-to-all approach to the identification of sequence-specific readers for epigenetic DNA modifications on cytosine”.

ETV5, sequence (P41161 whole entry): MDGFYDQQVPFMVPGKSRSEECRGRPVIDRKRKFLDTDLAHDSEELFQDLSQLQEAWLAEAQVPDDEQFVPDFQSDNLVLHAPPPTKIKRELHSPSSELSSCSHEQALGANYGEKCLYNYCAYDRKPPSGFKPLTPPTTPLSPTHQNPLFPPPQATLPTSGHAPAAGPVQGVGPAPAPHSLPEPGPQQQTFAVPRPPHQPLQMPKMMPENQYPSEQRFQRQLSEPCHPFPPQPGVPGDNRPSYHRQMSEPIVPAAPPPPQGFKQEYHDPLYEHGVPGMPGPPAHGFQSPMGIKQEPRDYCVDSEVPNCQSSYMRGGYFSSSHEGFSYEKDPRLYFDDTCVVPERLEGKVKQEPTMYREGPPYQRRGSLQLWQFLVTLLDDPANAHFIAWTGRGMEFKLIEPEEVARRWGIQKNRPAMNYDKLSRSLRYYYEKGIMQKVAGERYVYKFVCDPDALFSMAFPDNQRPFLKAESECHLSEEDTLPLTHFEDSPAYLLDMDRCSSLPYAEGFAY
ELF1, sequence (P32519 whole entry): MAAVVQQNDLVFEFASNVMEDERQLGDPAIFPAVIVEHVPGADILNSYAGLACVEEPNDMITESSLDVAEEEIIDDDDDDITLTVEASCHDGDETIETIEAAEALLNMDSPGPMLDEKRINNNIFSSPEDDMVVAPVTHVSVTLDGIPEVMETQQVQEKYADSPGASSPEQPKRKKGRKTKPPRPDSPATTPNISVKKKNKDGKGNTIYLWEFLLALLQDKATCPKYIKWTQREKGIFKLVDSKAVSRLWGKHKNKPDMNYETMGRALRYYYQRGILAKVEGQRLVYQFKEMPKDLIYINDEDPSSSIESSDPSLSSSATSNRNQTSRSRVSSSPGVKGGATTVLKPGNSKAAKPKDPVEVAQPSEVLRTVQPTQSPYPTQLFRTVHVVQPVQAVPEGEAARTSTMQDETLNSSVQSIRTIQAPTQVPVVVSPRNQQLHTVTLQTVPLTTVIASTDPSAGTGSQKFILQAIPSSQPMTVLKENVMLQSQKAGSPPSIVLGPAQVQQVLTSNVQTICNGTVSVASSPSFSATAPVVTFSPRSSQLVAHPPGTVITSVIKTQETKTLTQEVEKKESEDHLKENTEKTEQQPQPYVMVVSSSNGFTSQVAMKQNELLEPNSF
ETV1, sequence (P50549 whole entry): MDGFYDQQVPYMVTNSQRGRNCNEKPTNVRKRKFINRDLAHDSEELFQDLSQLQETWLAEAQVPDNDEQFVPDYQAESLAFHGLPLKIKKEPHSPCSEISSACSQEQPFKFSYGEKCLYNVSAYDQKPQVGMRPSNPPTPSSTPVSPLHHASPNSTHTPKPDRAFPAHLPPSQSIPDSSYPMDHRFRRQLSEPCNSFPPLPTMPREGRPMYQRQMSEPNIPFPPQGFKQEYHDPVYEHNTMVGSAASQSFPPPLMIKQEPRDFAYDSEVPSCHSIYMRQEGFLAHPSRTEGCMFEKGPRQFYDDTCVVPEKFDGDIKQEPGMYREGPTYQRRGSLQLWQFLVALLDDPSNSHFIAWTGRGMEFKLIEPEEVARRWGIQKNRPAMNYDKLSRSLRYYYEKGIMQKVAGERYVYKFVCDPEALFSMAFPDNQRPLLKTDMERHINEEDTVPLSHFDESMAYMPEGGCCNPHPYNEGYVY
ELF4, sequence (Q99607 whole entry): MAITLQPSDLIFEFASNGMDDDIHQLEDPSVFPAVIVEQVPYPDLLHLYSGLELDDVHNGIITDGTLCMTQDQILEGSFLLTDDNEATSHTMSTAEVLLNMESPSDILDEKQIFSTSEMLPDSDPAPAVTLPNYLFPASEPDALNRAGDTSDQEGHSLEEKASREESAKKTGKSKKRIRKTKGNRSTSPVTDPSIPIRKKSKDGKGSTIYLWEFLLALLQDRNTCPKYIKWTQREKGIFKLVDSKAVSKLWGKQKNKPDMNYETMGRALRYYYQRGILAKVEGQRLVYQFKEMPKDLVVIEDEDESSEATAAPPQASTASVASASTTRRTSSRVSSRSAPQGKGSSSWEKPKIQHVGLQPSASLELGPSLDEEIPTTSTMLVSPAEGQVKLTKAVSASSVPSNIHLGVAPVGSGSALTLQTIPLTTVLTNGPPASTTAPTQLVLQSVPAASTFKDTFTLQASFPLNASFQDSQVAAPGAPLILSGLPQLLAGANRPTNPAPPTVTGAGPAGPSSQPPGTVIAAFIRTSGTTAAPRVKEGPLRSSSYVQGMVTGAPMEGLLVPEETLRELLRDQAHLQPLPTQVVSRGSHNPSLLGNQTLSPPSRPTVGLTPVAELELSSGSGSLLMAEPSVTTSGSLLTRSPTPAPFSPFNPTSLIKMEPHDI
SPIB, sequence (Q01892 whole entry): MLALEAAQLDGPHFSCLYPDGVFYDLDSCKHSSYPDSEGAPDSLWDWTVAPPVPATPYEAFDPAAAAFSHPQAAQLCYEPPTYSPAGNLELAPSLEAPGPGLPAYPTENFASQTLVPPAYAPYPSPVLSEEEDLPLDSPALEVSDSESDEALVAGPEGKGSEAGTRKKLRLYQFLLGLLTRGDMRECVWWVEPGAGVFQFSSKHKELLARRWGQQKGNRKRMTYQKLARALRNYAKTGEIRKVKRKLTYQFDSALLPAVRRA

As to GCCGAC, the binding signal with FLI1 was 1.19 fold enrichment (6-mer frequency, TF over GST control); with ELK1, 1.23 fold enrichment (6-mer frequency, TF over GST control); with GABPA it was 1.21 fold enrichment (6-mer frequency, TF over GST control); in the assay with ERG, 1.17 fold enrichment (6-mer frequency, TF over GST control); with ELF1 it was 1.1 fold enrichment (6-mer frequency, TF over GST control); with EHF, 1.05 fold enrichment (6-mer frequency, TF over GST control). Besides, the binding signal with SPI1 was 1.05 fold enrichment (6-mer frequency, TF over GST control); with SPIB it was 1.18 fold enrichment (6-mer frequency, TF over GST control); with ELK3, 1.15 fold enrichment (6-mer frequency, TF over GST control); with FEV, 1.14 fold enrichment (6-mer frequency, TF over GST control); with ETV5, 1.02 fold enrichment (6-mer frequency, TF over GST control); with SPIC it was 1.34 fold enrichment (6-mer frequency, TF over GST control). In addition, the binding signal in the assay with ELF4 was 1.08 fold enrichment (6-mer frequency, TF over GST control); with ELK4, 1.15 fold enrichment (6-mer frequency, TF over GST control); with ETV2 it was 1.15 fold enrichment (6-mer frequency, TF over GST control); with ELF3, 1 fold enrichment (6-mer frequency, TF over GST control); with ETV1 it was 1.04 fold enrichment (6-mer frequency, TF over GST control).

Consider GTCACA, for which the binding signal was 1.11 fold enrichment (6-mer frequency, TF over GST control) with FLI1; 1.1 fold enrichment (6-mer frequency, TF over GST control) in the assay with ELK1; 1.12 fold enrichment (6-mer frequency, TF over GST control) with GABPA; 1.13 fold enrichment (6-mer frequency, TF over GST control) in the assay with ERG; 1.17 fold enrichment (6-mer frequency, TF over GST control) with ELF1; 1.07 fold enrichment (6-mer frequency, TF over GST control) with EHF. The binding signal in the assay with SPI1 was 1.13 fold enrichment (6-mer frequency, TF over GST control); with SPIB it was 1.07 fold enrichment (6-mer frequency, TF over GST control); with ELK3, 1.04 fold enrichment (6-mer frequency, TF over GST control); with FEV, 1.11 fold enrichment (6-mer frequency, TF over GST control); with ETV5, 1.1 fold enrichment (6-mer frequency, TF over GST control); with SPIC, 1.04 fold enrichment (6-mer frequency, TF over GST control). Besides, the binding signal with ELF4 was 1.08 fold enrichment (6-mer frequency, TF over GST control); with ELK4 it was 1.07 fold enrichment (6-mer frequency, TF over GST control); with ETV2, 1.01 fold enrichment (6-mer frequency, TF over GST control); with ELF3, 1.08 fold enrichment (6-mer frequency, TF over GST control); in the assay with ETV1 it was 1.06 fold enrichment (6-mer frequency, TF over GST control).
